Assay results published in the supplement of paper PMC6992640.
Counter-ions that a name gives are not always drawn. ± gives the standard deviation of the averaged measurements.

Legend:
Experiment in all cases: cell viability (% of vehicle); higher = less cytotoxic
Conditions in all cases: 10 µM; 72 h
HCI01 = test system: HCI01 (cells of a triple-negative basal-like breast cancer xenograft)
HCI03 = test system: HCI03 (cells of an ER-positive luminal breast cancer xenograft)
HCI09 = test system: HCI09 (cells of a triple-negative luminal androgen receptor type breast cancer xenograft)
HCI11 = test system: HCI11 (cells of an ER-positive luminal breast cancer xenograft)
HCI13 = test system: HCI13 (cells of an ER-positive luminal breast cancer xenograft)
HCI16 = test system: HCI16 (cells of a triple-negative basal-like breast cancer xenograft)
UCD52 = test system: UCD52 (cells of a triple-negative basal-like breast cancer xenograft)
WHIM2 = test system: WHIM2 (cells of a triple-negative basal-like breast cancer xenograft)
WHIM30 = test system: WHIM30 (cells of a triple-negative basal-like breast cancer xenograft)
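Also: PDX cells carrying CMV promoter-driven luciferase, viability read as total photon flux per second by IVIS imaging following D-luciferin, vehicle control 0.1% DMSO.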

Structure (SMILES)	cell viability (HCI01)	cell viability (HCI03)	cell viability (HCI09)	cell viability (HCI11)	cell viability (HCI13)	cell viability (HCI16)	cell viability (UCD52)	cell viability (WHIM2)	cell viability (WHIM30)
CC(C[N+](C)(C)C)OC(N)=O.[Cl-] (stereo unspecified) [Bethanechol chloride]	86.3 ± 5.2	88	90.8 ± 12	82.5	104 ± 14	101	100 ± 5.9	105 ± 6.2	79.4 ± 1.9
Cl.Cl.Clc1ccc(Nc2nnc(Cc3ccncc3)c3ccccc23)cc1 [Vatalanib (PTK787) 2HCl]	136 ± 53	104	54.7 ± 2.1	92.3	45.8 ± 8.3	76.5	55.4 ± 5	46 ± 19	93.2 ± 2.6
CNC(=C[N+](=O)[O-])NCCSCc1csc(CN(C)C)n1 [Nizatidine]	150 ± 9.3	120	108 ± 15	92.7	96.2 ± 5.7	133	83.6 ± 12	96.6 ± 1.9	123 ± 17
N#CC1CCCN1C(=O)CNC12CC3CC(CC(O)(C3)C1)C2 (stereo unspecified) [Vildagliptin (LAF-237)]	118.9 ± 0.29	125	88.7 ± 16	126	96.1 ± 17	114	121 ± 12	112 ± 1.5	141 ± 20
NCCCCC(NC(CCc1ccccc1)C(=O)O)C(=O)N1CCCC1C(=O)O.O.O (stereo unspecified) [Lisinopril dihydrate]	98.2 ± 20	137	106 ± 19	113	113 ± 3.5	130	105 ± 0.53	94 ± 22	150 ± 8.1
COCCOC(=O)C1=C(C)NC(C)=C(C(=O)OC(C)C)C1c1cccc([N+](=O)[O-])c1 (stereo unspecified) [Nimodipine]	136 ± 0.51	107	128 ± 25	115	87.6 ± 5.7	121	114 ± 5.1	132 ± 7.9	157 ± 28
CC1=C2N=C(C=C3N=C(C(C)=C4[N-]C(C)(C5N=C1C(C)(CCC(=O)NCC(C)OP(=O)([O-])OC1C(CO)OC(n6cnc7cc(C)c(C)cc76)C1O)C5CC(N)=O)C(C)(CC(N)=O)C4CCC(N)=O)C(C)(CC(N)=O)C3CCC(N)=O)C(C)(C)C2CCC(N)=O.[CH3-].[Co+3] (stereo unspecified) [Methylcobalamin]	81.6 ± 13	132	112 ± 14	91.1	112 ± 2.5	106	112 ± 9.1	91.3 ± 23	106.57 ± 0.028
CCn1cc(C(=O)O)c(=O)c2ccc(C)nc21 [Nalidixic acid]	86 ± 19	114	96.6 ± 10	92.1	113 ± 3	103	79 ± 6.3	87.7 ± 7.2	112 ± 12
CC1CNCCCN1S(=O)(=O)c1cccc2cncc(F)c12.Cl.O.O (stereo unspecified)	100 ± 12	140	96.3 ± 9	70.9	82.6 ± 8.8	58.7	84.8 ± 4.2	92.75 ± 0.41	82 ± 2
CC(C)CC(N)=O [Isovaleramide]	103 ± 22	132	97.6 ± 3.4	98.5	104 ± 13	94.6	99.9 ± 2	98.5 ± 13	96.1 ± 7.9
CCOC(=O)C1=C(C)NC(C)=C(C(=O)OCC)C1c1ccccc1C=CC(=O)OC(C)(C)C [Lacidipine]	107.7 ± 0.7	98.1	86.5 ± 9.8	110	88.7 ± 2.9	85.7	77.1 ± 6.1	99.8 ± 1.2	133 ± 3.9
Cc1ncc(C[n+]2csc(CCO)c2C)c(N)n1.Cl.[Cl-] [Thiamine HCl (Vitamin B1)]	113 ± 8.6	143	103 ± 16	88.6	59.8 ± 11	103	122 ± 39	149 ± 25	143 ± 3.5
CC#CC1(O)CCC2C3CCC4=CC(=O)CCC4=C3C(c3ccc(N(C)C)cc3)CC21C (stereo unspecified) [Mifepristone]	113 ± 13	99.2	72.6 ± 18	73.5	47.5 ± 0.63	89.3	73.3 ± 6.9	89.7 ± 2.1	93.3 ± 3
COC(=O)Nc1nc2ccc(C(=O)c3ccc(F)cc3)cc2[nH]1 [Flubendazole]	104 ± 3.6	103	103 ± 2.5	81.8	102 ± 8.7	140	80.3 ± 3.1	139 ± 36	106.1 ± 0.14
CCC1OC(=O)C(C)C(OC2CC(C)(OC)C(O)C(C)O2)C(C)C(OC2OC(C)CC(N(C)C)C2O)C(C)(O)CC(C)CN(C)C(C)C(O)C1(C)O.O.O (stereo unspecified) [Azithromycin Dihydrate]	110 ± 9	114	101 ± 10	112	144 ± 5	104	85.4 ± 1.5	102 ± 2.7	89 ± 1.7
COc1cc(C(C)=O)ccc1OCCCN1CCC(c2noc3cc(F)ccc23)CC1 [Iloperidone]	153 ± 25	101	117 ± 19	103	121 ± 14	172	88.2 ± 1.8	106 ± 6	122.82 ± 0.035
O=C(O)Cc1cc(I)c(Oc2ccc(O)c(I)c2)c(I)c1 [Tiratricol]	112 ± 48	99	82.8 ± 6.7	87.2	42.5 ± 4.2	97.2	75.6 ± 7.3	103 ± 20	115 ± 6.8
CCC1=CC2CN(C1)Cc1c([nH]c3ccccc13)C(C(=O)OC)(c1cc3c(cc1OC)N(C)C1C(O)(C(=O)OC)C(OC(C)=O)C4(CC)C=CCN5CCC31C54)C2 (stereo unspecified) [Vinorelbine]	100 ± 15	105	70.5 ± 25	78.5	46 ± 4.7	167	57.5 ± 23	60.5 ± 12	96.7 ± 3.6
OC[C@@H](O)[C@@H](O)[C@H](O)[C@H](O)CO [D-Mannitol]	74.7 ± 26	95.7	93.1 ± 16	83.2	88.7 ± 6.7	114	74 ± 2.5	97.5 ± 16	115 ± 6.2
CCNC1CC(C)S(=O)(=O)c2sc(S(N)(=O)=O)cc21.Cl (stereo unspecified) [Dorzolamide HCl]	100 ± 4.5	111	96.8 ± 21	130	121 ± 5.2	98.2	71.8 ± 5.1	105 ± 8.4	89.3 ± 6.7

Structure (SMILES)	cell viability (HCI01)	cell viability (HCI03)	cell viability (HCI09)	cell viability (HCI11)	cell viability (HCI13)	cell viability (HCI16)	cell viability (UCD52)	cell viability (WHIM2)	cell viability (WHIM30)
COc1ccc(C(=O)CC(=O)c2ccc(C(C)(C)C)cc2)cc1 [Avobenzone]	74.2 ± 40	126	74.1 ± 8.4	83.5	76.7 ± 5.2	119	71 ± 1.6	106 ± 37	141 ± 12
CC(CCC(=O)O)C1CCC2C3C(O)CC4CC(O)CCC4(C)C3CC(O)C12C (stereo unspecified) [Cholic acid]	96 ± 8.2	142	89.6 ± 7.1	87.2	109 ± 9.5	98.7	101.2 ± 0.7	96.7 ± 11	99.9 ± 11
C1CNCCN1.C[C@@]12CC[C@H]3c4ccc(OS(=O)(=O)O)cc4CC[C@H]3[C@H]1CCC2=O [Estropipate]	89.8 ± 7.5	173	81.6 ± 11	95.3	159 ± 20	104	104.03 ± 0.037	91.3 ± 27	98.27 ± 0.36
Clc1ccc2nsnc2c1NC1=NCCN1 [Tizanidine]	97.7 ± 3.7	94.6	149 ± 74	110	109 ± 26	110	101 ± 7.1	82.1 ± 22	91.9 ± 20
Cl.NC12CC3CC(CC(C3)C1)C2 [Amantadine HCl]	136 ± 17	117	104 ± 1.4	98.7	120 ± 7.4	132	93.3 ± 2.1	107 ± 17	105 ± 1.4
Nc1ccn(C2OC(CO)C(O)C2(F)F)c(=O)n1 (stereo unspecified) [Gemcitabine]	70.3 ± 11	95.9	75.1 ± 9.5	112	118 ± 5.3	64.7	100.6 ± 0.62	78.9 ± 22	119 ± 12
S=c1nc[nH]c2nc[nH]c12 [Mercaptopurine (6-MP)]	108 ± 4.9	104	116 ± 6	81.6	92.3 ± 12	74.9	91.6 ± 4.2	99.3 ± 24	118 ± 32
COc1cc2nc(N(C)CCCNC(=O)C3CCCO3)nc(N)c2cc1OC.Cl (stereo unspecified) [Alfuzosin HCl]	103 ± 3	97.4	105 ± 8.8	113	101 ± 24	113	91.6 ± 8.4	85.5 ± 3	133 ± 8.8
CCCCNc1cc(C(=O)O)cc(S(N)(=O)=O)c1Oc1ccccc1 [Bumetanide]	109 ± 9.6	95.9	109 ± 8.9	92	89.5 ± 4	108	99 ± 1.3	78.6 ± 14	133 ± 26
CCNC1CN(CCCOC)S(=O)(=O)c2sc(S(N)(=O)=O)cc21 (stereo unspecified) [Brinzolamide]	108 ± 12	142	97.6 ± 15	139	132 ± 16	100	88.17 ± 0.49	104 ± 12	96.6 ± 7.1
O=C(O)c1cccnc1 [Nicotinic Acid]	97.2 ± 15	119	100 ± 20	87.3	112 ± 18	98.5	92.8 ± 2.8	84.3 ± 10	143.6 ± 0.45
Cc1ccc(O)c(C(CCN(C(C)C)C(C)C)c2ccccc2)c1.O=C(O)C(O)C(O)C(=O)O (stereo unspecified) [Tolterodine tartrate]	113 ± 38	101	96.8 ± 7.1	93.6	97.1 ± 18	133	60.5 ± 8.9	91.5 ± 2.5	92.5 ± 1.7
CC(=O)OC1CC2CCC3C(CCC4(C)C3CC([N+]3(C)CCCCC3)C4OC(C)=O)C2(C)CC1N1CCCCC1.[Br-] (stereo unspecified) [Vecuronium Bromide]	84.7 ± 11	146	90.5 ± 0.71	105	110 ± 14	93.9	87.7 ± 8.1	80.9 ± 7.3	155 ± 3.4
NC(=O)c1cccnc1 [Nicotinamide]	95.4 ± 11	114	95.5 ± 14	99.9	110 ± 5	107	99.57 ± 0.88	86.9 ± 12	94.7 ± 5.4
O=c1sn(-c2cccc3ccccc23)c(=O)n1Cc1ccccc1 [Tideglusib]	119 ± 20	114	98.2 ± 11	96.3	95.7 ± 14	94.7	78.4 ± 1.8	86.22 ± 0.6	131 ± 9.7
CCN(CC)CCOC(=O)c1ccc(N)cc1 [Procaine]	99.4 ± 4.1	122	105 ± 23	87	96.765 ± 0.018	102	88.1 ± 3.5	97.3 ± 23	95.2 ± 24
C=C1CCN(C(C)C(O)(Cn2cncn2)c2ccc(F)cc2F)CC1 (stereo unspecified) [Efinaconazole]	119 ± 22	148	83.3 ± 19	91.5	126 ± 8.9	165	85.4 ± 5.2	95.9 ± 5.9	161 ± 25
CC[N+](CC)(CC)CCOc1cccc(OCC[N+](CC)(CC)CC)c1OCC[N+](CC)(CC)CC.[I-].[I-].[I-] [Gallamine Triethiodide]	107 ± 9.8	118	94.6 ± 20	88.1	107 ± 8.3	92.6	98 ± 6.3	118 ± 6.2	79.5 ± 6.1
OC(CCCN1CCCCC1)(c1ccccc1)c1ccccc1 [Diphenidol HCl]	117 ± 19	139	107 ± 12	82.5	88.1 ± 2.6	118	101 ± 25	108 ± 9.6	113 ± 11
